The target in assay [1] is Voltage-gated inwardly rectifying potassium channel KCNH2 (Homo sapiens) (UniProt Q12809). The experiment in a line: qHTS Assay for Small Molecule Inhibitors of the Human hERG Channel Activity (AID 588834).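 Note: lower thallium flux fluorescence means stronger hERG block; nearly all actives have a fitted effect of over 50% in size.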 The settings on record: U2OS BacMam hERG, FluxOR thallium flux fluorescence; series mostly up to 46.1 µM. In outline:
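Measured: FluxOR fluorescence after thallium stimulation in U2OS cells transduced with hERG by baculovirus. Compounds pre-incubated around 10 min; medium Opti-MEM with 2% FCS. AC50 from Hill equation.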
On the technique in general: Quantitative high-throughput screening tests each substance at several concentrations.

The target in assay [2] is Luciferin 4-monooxygenase (Photinus pyralis) (UniProt P08659). The experiment in a line: Biochemical firefly luciferase enzyme assay for NPC (AID 624030). Note: nearly all actives have a fitted effect of over 70% in size. The settings on record: purified P. pyralis luciferase, luminescence, 5 min; series mostly up to 58.6 µM. Summed up:
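Purified P. pyralis luciferase at 10 nM in 50 mM Tris Acetate (final), luminescence read within 5 minutes of enzyme addition to compounds. Activity normalised to PTC124 versus DMSO; concentration-response curves classed by r2, magnitude and activity.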

Results filed as inconclusive are left out. A call without a number means that no potency is given here. Activity calls are given as the source filed them. Calls come from the whole dose curve; as a rule, active = well fitted inhibition curve with a large enough effect; inconclusive = small, poorly fitted or top-dose-only effect; inactive = flat fitted curve, though single readings scatter. Where a SMILES comes first, the peptide text is derived from it. Bridges are numbered along the chain shown (N, C = ends). [ ]: non-standard residue; d: D form. The star is where a group is joined. Dab(CH2SO3H) = N[C@@H](CCNCS(=O)(=O)O)C(=O)O; X3 = CC[C@@H](C)CCCCC(=O)*; Dab = NCC[C@H](N)C(=O)O
Potency is the fitted concentration of half-maximal effect.

Sequence of Voltage-gated inwardly rectifying potassium channel KCNH2 (Homo sapiens) (Q12809 whole entry, looked up): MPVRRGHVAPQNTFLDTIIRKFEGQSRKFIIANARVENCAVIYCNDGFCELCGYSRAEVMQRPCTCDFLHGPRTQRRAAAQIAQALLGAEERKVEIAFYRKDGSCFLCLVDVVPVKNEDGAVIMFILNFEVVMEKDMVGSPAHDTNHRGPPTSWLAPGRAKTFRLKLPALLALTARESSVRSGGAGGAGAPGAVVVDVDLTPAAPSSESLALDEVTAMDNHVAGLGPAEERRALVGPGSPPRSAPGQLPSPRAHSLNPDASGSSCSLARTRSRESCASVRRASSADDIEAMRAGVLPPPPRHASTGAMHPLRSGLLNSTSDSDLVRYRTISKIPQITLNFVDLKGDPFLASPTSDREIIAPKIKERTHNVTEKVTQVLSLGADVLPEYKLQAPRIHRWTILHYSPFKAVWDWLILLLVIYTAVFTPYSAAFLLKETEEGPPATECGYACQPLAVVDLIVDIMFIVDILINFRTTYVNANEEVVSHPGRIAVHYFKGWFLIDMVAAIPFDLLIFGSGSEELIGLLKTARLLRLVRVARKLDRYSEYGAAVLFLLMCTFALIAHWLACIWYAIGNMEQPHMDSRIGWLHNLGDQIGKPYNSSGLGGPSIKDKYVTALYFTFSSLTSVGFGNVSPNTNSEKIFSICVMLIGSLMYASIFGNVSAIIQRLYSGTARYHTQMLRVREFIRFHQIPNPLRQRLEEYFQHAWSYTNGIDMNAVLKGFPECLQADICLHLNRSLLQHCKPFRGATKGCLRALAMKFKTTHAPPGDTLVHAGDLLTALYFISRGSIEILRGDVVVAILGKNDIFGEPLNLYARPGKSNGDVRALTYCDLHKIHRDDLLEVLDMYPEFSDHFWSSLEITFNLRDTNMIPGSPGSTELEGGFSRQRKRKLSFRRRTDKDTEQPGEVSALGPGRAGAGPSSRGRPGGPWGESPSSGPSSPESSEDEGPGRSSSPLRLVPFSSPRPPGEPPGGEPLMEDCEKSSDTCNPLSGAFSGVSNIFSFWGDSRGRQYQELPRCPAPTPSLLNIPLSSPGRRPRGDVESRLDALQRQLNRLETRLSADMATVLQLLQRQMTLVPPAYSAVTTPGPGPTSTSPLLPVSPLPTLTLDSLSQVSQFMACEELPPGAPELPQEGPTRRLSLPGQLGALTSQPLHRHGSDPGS
Sequence of Luciferin 4-monooxygenase (Photinus pyralis) (P08659 whole entry, looked up): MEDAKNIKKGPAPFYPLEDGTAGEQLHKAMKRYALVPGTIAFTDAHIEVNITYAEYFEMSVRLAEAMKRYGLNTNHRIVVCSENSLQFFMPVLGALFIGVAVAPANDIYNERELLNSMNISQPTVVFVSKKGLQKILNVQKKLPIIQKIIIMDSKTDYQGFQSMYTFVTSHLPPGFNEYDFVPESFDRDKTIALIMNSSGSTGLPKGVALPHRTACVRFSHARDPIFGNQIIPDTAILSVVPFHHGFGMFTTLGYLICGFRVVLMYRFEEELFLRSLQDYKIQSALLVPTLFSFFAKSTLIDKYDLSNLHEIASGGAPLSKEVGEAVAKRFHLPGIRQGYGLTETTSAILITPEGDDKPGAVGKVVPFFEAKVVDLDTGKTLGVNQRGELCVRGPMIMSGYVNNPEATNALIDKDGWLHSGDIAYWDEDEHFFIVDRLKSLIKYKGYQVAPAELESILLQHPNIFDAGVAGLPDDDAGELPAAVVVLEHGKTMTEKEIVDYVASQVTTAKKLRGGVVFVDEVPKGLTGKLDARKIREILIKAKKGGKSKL

Turning to `CN=C(NC#N)Nc1ccc(C2=NNC(=O)C[C@@H]2C)cc1`, the Potency entry in assay [1] was “inactive”.
As to `CCCCCCCCCCCCCCCC(=O)OCC(COC(=O)CCCCCCCCCCCCCCC)OC(=O)CCCCCCCCCCCCCCC`, the Potency entry in assay [1] and in assay [2] was “inactive” each time.
As to `COc1ccc2c3c1O[C@H]1C[C@@H](O)C=C[C@@]31CCN(C)C2`, the Potency entry in assay [1] and in assay [2] was “inactive” throughout.
For the molecule `NC1C2CN(c3nc4c(cc3F)c(=O)c(C(=O)O)cn4-c3ccc(F)cc3F)CC12` (stereo not drawn), the Potency entry in assay [1] and in assay [2] was “inactive” in each case.
In the case of `COc1cc(-c2ccc(-[n+]3nc(-c4ccccc4)nn3-c3ccc([N+](=O)[O-])cc3)c(OC)c2)ccc1-[n+]1nc(-c2ccccc2)nn1-c1ccc([N+](=O)[O-])cc1`, the Potency result in assay [1] and in assay [2] was “inactive” throughout.
On to `CC[C@@H](C)CCCCC(=O)N[C@@H](CCNCS(=O)(=O)O)C(=O)N[C@H](C(=O)N[C@@H](CCNCS(=O)(=O)O)C(=O)N[C@H]1CCNC(=O)[C@H]([C@@H](C)O)NC(=O)[C@H](CCNCS(=O)(=O)O)NC(=O)[C@H](CCNCS(=O)(=O)O)NC(=O)[C@H](CC(C)C)NC(=O)[C@@H](CC(C)C)NC(=O)[C@H](CCNCS(=O)(=O)O)NC1=O)[C@@H](C)O` (X3-[Dab(CH2SO3H)]T[Dab(CH2SO3H)][Dab][Dab(CH2SO3H)][dL]L[Dab(CH2SO3H)][Dab(CH2SO3H)]T; lactam 4-C), for which the Potency result in assay [1] was “inactive”.
For `O=C(O)c1cc(O)c2c(c1)[O][Bi][O]2`, the Potency result in assay [1] and in assay [2] was “inactive” throughout.
For the molecule `CC(=O)Oc1cc(C)c(OC(C)=O)c2ccccc12`, the Potency entry in assay [1] and in assay [2] was “inactive” throughout.
As to `NC(=O)c1ncn(C2OC(CO)C(O)C2O)n1` (stereo not drawn), the Potency entry in assay [1] and in assay [2] was “inactive” throughout.
With `O=C(Nc1cccc(C(F)(F)F)c1)c1cc(Br)cc(Br)c1O`, the Potency entry in assay [1] is “inactive”. In addition, in assay [2], the Potency is 7.21 µM (active).
`C#CCOc1ccc2c(C)cc(=O)oc2c1`: the Potency result in assay [1] and in assay [2] was “inactive” throughout.
On to `CC[C@@H](C(=O)[C@@H](C)[C@@H](O)[C@H](C)CCc1ccc(C)c(O)c1C(=O)O)[C@H]1O[C@](CC)([C@H]2CC[C@](O)(CC)[C@H](C)O2)C[C@@H]1C`, for which, in assay [1], the Potency result is “inactive”.
With `CCOC(=O)C1=C(C)NC(C)=C(C(=O)OCC)C1c1ccccc1C=CC(=O)OC(C)(C)C`, the Potency entry in assay [1] and in assay [2] was “inactive” in each case.
Take `CC[C@H]1OC(=O)[C@H](C)[C@@H](O[C@H]2C[C@@](C)(OC)[C@@H](O)[C@H](C)O2)[C@H](C)[C@@H](O[C@@H]2O[C@H](C)C[C@H](N(C)C)[C@H]2O)[C@](C)(O)C[C@@H](C)/C(=N\OCOCCOC)[C@H](C)[C@@H](O)[C@]1(C)O`: in assay [1], the Potency result was “inactive”.
Regarding `O=C(O)C1CCCN1` (stereo not drawn), the Potency result in assay [1] was “inactive”.
Consider `O=C(COc1ccc(Cl)cc1)OCCNC12CC3CC(CC(C3)C1)C2`, for which, in assay [2], the Potency entry was “inactive”.
Turning to `Cc1c(C)c2c(c(C)c1O)CC[C@@](C)(CCC[C@H](C)CCC[C@H](C)CCCC(C)C)O2`, the Potency result in assay [2] is “inactive”.
For `OCC(S)CS` (stereo not drawn), the Potency entry in assay [1] was “inactive”.
As to `O=C1C(=O)c2ncccc2-c2cccnc21`, the Potency result in assay [1] and in assay [2] was “inactive” each time.
Turning to `O=C(Nc1ccc(Br)cc1)c1cc(Br)c(Br)s1`, the Potency in assay [2] is 16.1 µM (active).
Turning to `O=C1CSC2(CCN(CCCN3c4ccccc4Sc4ccc(Cl)cc43)CC2)N1`, the Potency in assay [1] is 7.08 µM (active). In addition, the Potency result in assay [2] is “inactive”.

For the origin of these results see PubChem BioAssay (NCATS).
